The list is not random: actives were taken first. Their share in the collection is about 2.6%.
LGR2 antag: inhibitors of bursicon-induced LGR2 CRE-luciferase signal, primary screen, cell-based, HEK293, CRE-luciferase reporter, bursicon stimulation. AID 720647, 2013. bursicon-stimulated, 4 h. inhibition, % at 9.99 µM. actives 0.35% (n = 380,000);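 active = drop in luminescence signal, shown as inhibition above about 50% in the replicate tests, limit read from the data, passing the limit was not always enough; inconclusive = probably only some replicates passing the limit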;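 also: agonist challenge used bursicon conditioned medium at about half maximal strength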
TWEAK Fn14 block: inhibitors of TWEAK-Fn14 signaling, primary screen, luciferase reporter cells, uHTS. TWEAK-stimulated Fn14 reporter cells, luciferase luminescence, 8 h. inhibition, % at 10 µM. actives 2% (n = 360,000); in the data active = inhibition above about 50%
aDG glyco act: activators of alpha-DG glycosylation, primary screen, uHTS, Pro5-aDG cells, AlphaScreen; actives 0.22% (n = 360,000); activation, % at 10 µM; alpha-DG glycosylation AlphaScreen (IIH6); 0% Pro5, 100% B10-LARGE cell signal; AID 624168, 2012;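 active = activation of at least 8% versus controls, or a plate z-score of at least 8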;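 also: Pro5 are CHO cells carrying HIG-tagged alpha-DG that lacks glycosylation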
TROY signal inh: inhibitors of TROY-driven NF-kB signaling, primary screen, Q293 LMP1-TROYcd cells, NF-kB luciferase, uHTS; AID 1347056, 2019; inhibition, % at 10 µM; Q293 LMP1-TROYcd NF-kB luciferase reporter, 4 h; actives 0.98% (n = 360,000);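 active = compounds whose plate-normalised and pattern-corrected inhibition of the luciferase reporter signal at the single screening dose is 50% or more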
HSP90 refold inh: HSP90 inhibitors, primary screen, cell lysate, luminescence. inhibition, % at 5.6 µM. Heat shock protein HSP 90 (rabbit reticulocyte lysate; luciferase refolding). Rabbit reticulocyte lysate, luciferase refolding luminescence, 3 h. actives 0.91% (n = 290,000). AID 1789, 2009;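 active = inhibition above the screen-wide mean plus 3 SD, computed separately per campaign, cut at about 16% in these data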;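 also: 0% = DMSO wells and 100% = 60 µM geldanamycin wells; inhibitors lower the luminescence because luciferase stays unfolded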
LMP1 NFkB inh: EBV LMP1-driven NF-kappaB luciferase reporter inhibitors, primary screen, cell-based, luminescence, single point; LMP1-induced NF-kappaB luciferase reporter cells; inhibition, % at 12.5 µM; actives 0.69% (n = 350,000); in the data active = inhibition above about 41%; inconclusive = no clear call, values can overlap the other calls;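 also: 0% = neutral control wells and 100% = reference inhibitor control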
* marks the source's active call; other numbers are inactive results; ? = inconclusive; · = not tested or not shown; ! = not active in a repeat.

SMILES	LGR2 antag	TWEAK Fn14 block	aDG glyco act	TROY signal inh	HSP90 refold inh	LMP1 NFkB inh
CC(C)(C)c1ccc(C(=O)Nc2ccccc2NC(=O)c2ccco2)cc1	·	96*	0	·	-2	-7
Cc1occc1C(=O)N/N=C/c1c(O)ccc2ccccc12	-39	13	0	-10	-4	6
O=c1[nH]c(-c2ccccn2)nc2sc(-c3ccccc3)cc12	32	100*	0	26	-3	18
O=C(CCN1CCCCC1)NCC[C@H]1CC[C@H](NC(=O)Nc2ccc(Cl)cc2)[C@@H](CO)O1	6	·	·	·	·	·
O=C(c1ccccc1)C(CN1CCCCC1)c1ccccc1 (stereo not drawn)	?	71*	0	8	·	55*
CC(C)NC(=O)N1[C@H](CO)[C@@H](c2ccccc2)C12CN(Cc1ccccc1)C2	7	·	·	·	·	·
C(=Cc1c[nH]c2ccccc12)c1ccc2ccccc2n1	89*	73*	2	33	·	13
COc1ccc(C(=O)NCc2ccc3c(c2)cc(C)n3C)cc1OC	14	-17	0	-14	-4	4
Cc1ccc(NC2Sc3ccccc3NC2=O)cc1 (stereo not drawn)	48	56*	-1	9	2	-1
Cc1ccc(S(=O)(=O)Nc2ccc(NC(=O)c3cccs3)cc2)cc1	15	-42	0	2	0	-6
O=C(OCc1ccc(COC(=O)c2ccc(O)cc2)cc1)c1ccc(O)cc1	·	25	0	61*	-1	-1
CCOC(=O)c1ccc(NC(=O)c2nc(S(=O)(=O)Cc3ccccc3)ncc2Cl)cc1	-9	62*	0	63*	3	10
Cc1ccc([N+](=O)[O-])cc1S(=O)(=O)Nc1cccc(S(=O)(=O)Nc2ccccc2C(=O)O)c1	·	4	0	-8	·	4
C[C@@H]1CCCCO[C@H](CN(C)Cc2ccccc2)[C@@H](C)CN([C@H](C)CO)C(=O)c2cc(NC(=O)C3CCCCC3)ccc2O1	-4	·	·	·	·	·
O=C(C[C@H]1C[C@H]2c3cc(NC(=O)C4CCOCC4)ccc3O[C@H]2[C@@H](CO)O1)NCc1ccccn1	6	·	·	·	·	·
N=c1c(C(=O)NCc2ccc(F)cc2)cc2c(=O)n3ccccc3nc2n1Cc1ccco1	·	95*	1	59*	2	-34
CCOC(=O)Cc1csc(SCC(=O)c2c(N)n(CC(C)C)c(=O)n(C)c2=O)n1	·	22	3	25	0	10
Cc1ccc(OCC(=O)Nc2ccc3c(c2)OCCO3)cc1C	-44	54*	1	44	8	10
Cc1sc2ncnc(N/N=C/c3ccc(O)cc3)c2c1C	-7	52*	0	-1	-2	5
CC(=O)N(CN1C(=O)CCC1=O)c1ccc(Cl)c(Cl)c1	-51	73*	0	58*	-3	1
c1ccc(-n2nnnc2-n2cnc3ccccc32)cc1	-6	54*	0	31	2	-12
CNC[C@@H]1Oc2ccc(NS(=O)(=O)c3ccccc3)cc2CC(=O)N([C@@H](C)CO)C[C@H]1C	13	·	·	·	·	·
CCOc1cc(N(CC)CC)ccc1/C=C(/C#N)c1nc2ccccc2[nH]1	·	69*	0	60*	18*	-34
Cc1ccc(-n2c(C)c([N+](=O)[O-])c3ccc(O)cc32)cc1	5	·	·	·	2	·
O=C(C[C@@H]1C[C@@H]2c3cc(NC(=O)CC4CC4)ccc3O[C@@H]2[C@H](CO)O1)NCc1cc(F)ccc1F	-3	·	·	·	·	·
SMILES	LGR2 antag	TWEAK Fn14 block	aDG glyco act	TROY signal inh	HSP90 refold inh	LMP1 NFkB inh
CCCCC(=O)NC(c1ccc(OC)cc1)c1ccc2cccnc2c1O (stereo not drawn)	11	0	0	0	·	65*
C[C@@H]1CN([C@@H](C)CO)C(=O)Cc2cc(NC(=O)CCCCCC(=O)Nc3ccccc3N)ccc2O[C@@H]1CN(C)S(=O)(=O)c1ccc(F)cc1	-5	·	·	·	·	·
COc1ccc(CCNc2ncnc3sc(C)cc23)cc1OC	3	76*	3	32	1	26
Cc1ccnc(NC(=O)c2ccccc2NC(=O)c2ccccc2)c1	-11	9	0	15	4	0
COc1ccccc1NS(=O)(=O)c1cccc(C(=O)OCc2nc3ccccc3s2)c1	-69	58*	0	68*	3	-12
COC(=O)c1ccc(CSc2ccc3nnc(-c4ccc(F)cc4)n3n2)o1	18	-34	0	-7	-2	1
O=C(COc1cccnc1[N+](=O)[O-])Nc1ccc(F)cc1	-13	-2	0	-30	·	-3
COc1ccc2[nH]c3c(c2c1)CCn1c-3nc2ccccc2c1=O	·	51*	0	9	9	-45
Cc1cc(=O)n2c3ccccc3n(CC(O)CN3CCN(CCO)CC3)c2c1C#N (stereo not drawn)	1	68*	0	2	3	-2
O=C(N[C@@H]1CC[C@H](CCNS(=O)(=O)c2ccc(Cl)cc2)O[C@H]1CO)c1cccnc1	3	·	·	·	·	·
C[C@@H]1CN([C@H](C)CO)C(=O)Cc2cc(NC(=O)Cn3cnnn3)ccc2O[C@H]1CN(C)Cc1ccc(C(=O)O)cc1	-7	·	·	·	·	·
CSCC[C@@H](C(=O)Nc1ccc2c(c1)OCCO2)N1Cc2ccccc2C1=O	-23	24	0	6	1	-7
CCOC(=O)C1=C(Cn2cnc3ccccc32)NC(=O)NC1c1cc(C)ccc1C (stereo not drawn)	47	11	0	52*	3	0
CCOc1ccc(/C=C2\SC(=S)N(CCCC(=O)NCCCN3CCOCC3)C2=O)cc1	-18	25	0	9	6	55*
Cc1ccc(S(=O)(=O)N(C)C[C@H]2OCCCC[C@@H](C)Oc3ccc(NS(=O)(=O)c4ccc(F)cc4)cc3C(=O)N([C@@H](C)CO)C[C@H]2C)cc1	3	·	·	·	·	·
C#CCOCCOCCOCCNc1nc(N2CCN(C(=O)CCCCCCCCCCNC(=O)[C@H](CCCCN)n3cc(C[C@@H](C)CC)nn3)CC2)nc(N2CCN(C(=O)CCCCCCCCCCNC(=O)[C@H](CCCN=C(N)N)n3cc(C[C@@H](C)CC)nn3)CC2)n1	·	60*	-1	41	·	6
CCc1ccc(-c2csc(NC(=O)C3CC(=O)N(c4ccc5c(c4)OCCO5)C3)n2)cc1 (stereo not drawn)	·	75*	0	48	-4	25
O=C1NC[C@H](c2ccccc2)OC(=O)[C@H](Cc2ccc(F)cc2)C/C=C\C[C@H]1CC(=O)N(CCO)Cc1ccccc1	58*	26	0	13	·	8
COCCCOc1ccnc(CS(=O)c2nc3ccccc3[nH]2)c1C (stereo not drawn)	·	2	0	-7	5	-20
CCc1ccc(-c2nc(CS(=O)CC(=O)NCc3ccco3)c(C)o2)cc1 (stereo not drawn)	9	76*	0	44	1	17
COc1ccc(-n2nc3cc(C)c(NC(C)=O)cc3n2)cc1	48	75*	0	57*	7	20
COc1cc(/C=C2/SC(=O)NC2=O)ccc1Oc1ccc([N+](=O)[O-])cc1[N+](=O)[O-]	4	56*	0	54*	-2	3
